# PubChem BioAssay
# Several values for one entry are separate records, joined by “and”; a condition that tells them apart may be missing. Identical values can stand only once. Activity calls are given as the source filed them.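 Rule for the calls, unless noted: active = thallium flux through the channel raised or lowered by more than 3 SD from vehicle-only wells, actives on both sides; inactive = the rest.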
# How the values were obtained:
# [1] = liver-stage malaria parasite growth inhibition, primary screen, cell-based, HepG2, luciferase luminescence, HepG2 viability (AID 624349; in the data active = parasite load remaining mostly below about 12%, no sharp cut-off; inactive = mostly above about 10%;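 note: 100% = mean of DMSO negative control wells on the same plate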); conditions: P. berghei liver stage in HepG2, luciferase luminescence, concentration not given here; parasite load remaining: stronger effect = lower value; viability: measured here: HepG2 viability without parasites
# [2] = Cy5 fluorescence interference with SSB-bound oligo, artefact control for HCV NS3 helicase inhibitor project, biochemical, NIH Clinical Collection, E. coli SSB (AID 743268; call rule not given here)
# [3] = tested on: Hepatitis C virus NS3 helicase; experiment: HCV NS3 helicase inhibitors, primary screen, biochemical, fluorescence polarization, NIH Clinical Collection (AID 743270; call rule not given here); conditions: NS3 helicase binding to Cy5-dT15 DNA, stronger effect = higher value, concentration not given here
# [4] = molecular target: Single-stranded DNA-binding protein (Escherichia coli (strain K12)) (UniProt P0AGE0); experiment: E. coli SSB displacement from DNA, counter-screen for HCV NS3 helicase inhibitor project, biochemical, fluorescence polarization, NIH Clinical Collection (AID 743271; in the data active = inhibition above about 28%); conditions: stronger effect = higher value, concentration not given here
# [5] = fluorescence interference in NS3h assay format, artefact control for HCV NS3 helicase inhibitor project, biochemical, NIH Clinical Collection (AID 743272; call rule not given here;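 note: HCV NS3 helicase with a Cy5 labelled single stranded DNA probe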); conditions: fluorescence interference counterscreen, stronger effect = lower value
# [6] = tested on: Neuropilin-2 / VEGF-C interaction (human); experiment: inhibitors of NRP2–VEGF-C binding, biochemical, microplate binding format, z-score (AID 743281; call rule not given here); conditions: microplate NRP2/VEGF-C binding assay; stronger effect = lower value
# [7] = modulation of C. elegans fzo-1 (AID 1259413; call rule not given here;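 note: fzo-1 mutant C. elegans worms in liquid wells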); conditions: C. elegans fzo-1 modulator screen, mean read-out; stronger effect = higher value
# [8] = sensitizers of A549 cells to miR-34 induction, primary screen, imaging, A549 dox-inducible miR-34, nuclei and caspase counts (AID 1347080;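 active = compounds whose cell count with miR-34 switched on is under 0.7 times the count with it off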); conditions: A549 miR-34 inducible, Hoechst nuclei count, 48 h
# F380Y = experiment: modulators of BK channel variants, profiling panel, selectivity assay, cell-based, U2OS BacMam, thallium flux, beta subunits (AID 1259406); conditions: at 30 µM;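 note: initial slope of Thallos dye fluorescence rise after thallium is added; log ratio against the mean of 0.3% DMSO vehicle wells on the same plate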
# F380Y/beta1 = experiment: as above; conditions: at 30 µM
# F380Y/beta2Delta = experiment: as above; conditions: at 30 µM
# F380Y/beta4 = experiment: as above; conditions: at 30 µM
# [9] = molecular target: Calcium-activated potassium channel subunit alpha-1 (Homo sapiens) + Leucine-rich repeat-containing protein 26 (Homo sapiens) (UniProt Q12791+Q2I0M4); experiment: as above; conditions: F380Y/Slo1WT/gamma1, at 30 µM
# R275C = experiment: as above; conditions: at 30 µM
# R275C/beta1 = experiment: as above; conditions: at 30 µM
# R275C/beta2Delta = experiment: as above; conditions: at 30 µM
# R275C/beta4 = experiment: as above; conditions: at 30 µM
# R275C/Slo1WT/beta2 = experiment: as above; conditions: at 30 µM
# [10] = differential killing of epithelial or mesenchymal cells, primary screen, imaging, PC-3E GFP, TEM4-18 mCherry, co-culture (AID 1345086;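 active = compounds killing one labelled cell type while sparing the other, by normalised counts and ratio limits, not self-fluorescent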;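 note: cells exposed to compound for 72 h before imaging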;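 for red/green cell ratio (normalised): normalised mesenchymal count divided by normalised epithelial count so high means epithelial killing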); conditions: imaging cell counts, at 1 µM
# [11] = measured here: relative caspase fold change +Dox/-Dox
# [12] = measured here: total cells with miR-34 induction, stronger effect = lower value
# [13] = measured here: total cells without miR-34 induction
# [14] = stronger effect = lower value, cell number ratio, induced over uninduced
# Calcium-activated potassium channel subunit alpha-1 (Homo sapiens) + Leucine-rich repeat-containing protein 26 (Homo sapiens), sequence (Q2I0M4 whole entry, looked up, one chain of several): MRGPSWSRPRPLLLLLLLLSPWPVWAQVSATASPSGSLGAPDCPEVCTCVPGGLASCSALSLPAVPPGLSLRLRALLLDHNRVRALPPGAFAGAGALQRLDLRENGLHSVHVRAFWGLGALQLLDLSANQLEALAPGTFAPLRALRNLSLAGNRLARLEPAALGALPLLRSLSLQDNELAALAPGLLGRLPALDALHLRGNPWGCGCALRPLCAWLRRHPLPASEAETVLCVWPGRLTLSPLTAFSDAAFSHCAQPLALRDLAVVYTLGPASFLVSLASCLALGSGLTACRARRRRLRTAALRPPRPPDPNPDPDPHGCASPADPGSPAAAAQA
smiles,measurement,setting,value
Cc1nnc2n1-c1ccc(Cl)cc1C(c1ccccc1)=NC2,parasite load remaining,[1],139% (inactive)
same,viability,[1],72.1%
same,fluorescence ratio,[2],1.03 (inactive)
same,inhibition,[3],-4.36% (inactive)
same,inhibition,[4],-1.64% (inactive)
same,fluorescence ratio,[5],0.99 (inactive)
same,z-score,[6],-0.124 (inactive)
same,mean signal,[7],234 (inactive)
same,fold change,[8]; stronger effect = lower value,1.01 (inactive)
same,fold change,[8]; [11],1.21
same,cell count,[8]; [12],9000
same,cell count,[8]; [13],8940
same,log fold change Tl+ flux,F380Y,-0.0314 (inactive)
same,log fold change Tl+ flux,F380Y/beta1,-0.00299 (inactive)
same,log fold change Tl+ flux,F380Y/beta2Delta,-0.00534 (inactive)
same,log fold change Tl+ flux,F380Y/beta4,-0.0542 (inactive)
same,log fold change Tl+ flux,[9],-0.0153 (inactive)
same,log fold change Tl+ flux,R275C,0.0519 (inactive)
same,log fold change Tl+ flux,R275C/beta1,0.00402 (inactive)
same,log fold change Tl+ flux,R275C/beta2Delta,0.0255 (inactive)
same,log fold change Tl+ flux,R275C/beta4,0.0351 (inactive)
same,log fold change Tl+ flux,R275C/Slo1WT/beta2,-0.00622 (inactive)
CC[C@@H](C(N)=O)N1CCCC1=O,parasite load remaining,[1],91.8% (inactive) and 41.8% (inactive)
same,viability,[1],70% and 106%
same,fluorescence ratio,[2],1.01 (inactive)
same,inhibition,[3],7.52% (inactive)
same,inhibition,[4],9.91% (inactive)
same,fluorescence ratio,[5],1.02 (inactive)
same,z-score,[6],-0.78 (inactive)
same,mean signal,[7],234 (inactive)
same,fold change,[8]; stronger effect = lower value,1.08 (inactive) and 0.876 (inactive)
same,fold change,[8]; [11],1.59 and 0.289
same,cell count,[8]; [12],11300 and 10400
same,cell count,[8]; [13],10400 and 11900
same,log fold change Tl+ flux,F380Y,-0.0178 (inactive)
same,log fold change Tl+ flux,F380Y/beta1,-0.022 (inactive)
same,log fold change Tl+ flux,F380Y/beta2Delta,-0.0158 (inactive)
same,log fold change Tl+ flux,F380Y/beta4,0.0243 (inactive)
same,log fold change Tl+ flux,[9],-0.0482 (inactive)
same,log fold change Tl+ flux,R275C,0.037 (inactive)
same,log fold change Tl+ flux,R275C/beta1,-0.0285 (inactive)
same,log fold change Tl+ flux,R275C/beta2Delta,-0.00577 (inactive)
same,log fold change Tl+ flux,R275C/beta4,-0.0209 (inactive)
same,log fold change Tl+ flux,R275C/Slo1WT/beta2,-0.0311 (inactive)
CCN(C(C)=O)c1cccc(-c2ccnc3c(C#N)cnn23)c1,parasite load remaining,[1],67.8% (inactive)
same,viability,[1],71%
same,fluorescence ratio,[2],0.96 (inactive)
same,inhibition,[3],-1.97% (inactive)
same,inhibition,[4],-3.54% (inactive)
same,fluorescence ratio,[5],0.98 (inactive)
same,z-score,[6],-0.583 (inactive)
same,mean signal,[7],228 (inactive)
same,red/green cell ratio (normalised),[10]; actives lie on both sides,1.11 (inactive)
same,normalised cell number,[10]; measured here: epithelial PC-3E GFP cell survival,1.1
same,normalised cell number,[10]; measured here: mesenchymal TEM4-18 mCherry cell survival,1.22
same,fold change,[8]; stronger effect = lower value,0.85 (inactive)
same,fold change,[8]; [11],1.13
same,cell count,[8]; [12],8990
same,cell count,[8]; [13],10600
COC(=O)N1CCN(C(=O)Cc2ccc(Cl)c(Cl)c2)C(CN2CCCC2)C1 (centres undefined),parasite load remaining,[1],76.7% (inactive)
same,viability,[1],75.4%
same,fluorescence ratio,[2],1.05 (inactive)
same,inhibition,[3],4.36% (inactive)
same,inhibition,[4],2.21% (inactive)
same,fluorescence ratio,[5],1.03 (inactive)
same,z-score,[6],1.19 (inactive)
same,mean signal,[7],274 (inactive)
same,fold change,[8]; stronger effect = lower value,0.961 (inactive)
same,fold change,[8]; [14],0.883 (inactive)
same,fold change,[8]; [11],1.01 and 1.9
same,cell count,[8]; [12],10100 and 8750
same,cell count,[8]; [13],10500 and 9910
same,log fold change Tl+ flux,F380Y,0.0797 (inactive)
same,log fold change Tl+ flux,F380Y/beta1,0.0396 (inactive)
same,log fold change Tl+ flux,F380Y/beta2Delta,0.0718 (inactive)
same,log fold change Tl+ flux,F380Y/beta4,0.0372 (inactive)
same,log fold change Tl+ flux,[9],-0.0265 (inactive)
same,log fold change Tl+ flux,R275C,-0.00833 (inactive)
same,log fold change Tl+ flux,R275C/beta1,0.0475 (inactive)
same,log fold change Tl+ flux,R275C/beta2Delta,0.0511 (inactive)
same,log fold change Tl+ flux,R275C/beta4,0.0175 (inactive)
same,log fold change Tl+ flux,R275C/Slo1WT/beta2,0.0529 (inactive)
COc1ccc2c(c1)C13CCCC[C@@H]1C(C2)N(C)CC3 (some centres undefined),parasite load remaining,[1],74.7% (inactive)
same,viability,[1],74%
same,fluorescence ratio,[2],0.98 (inactive)
same,inhibition,[3],0.4% (inactive)
same,inhibition,[4],2.21% (inactive)
same,fluorescence ratio,[5],0.92 (inactive)
same,z-score,[6],-0.757 (inactive)
same,mean signal,[7],229 (inactive)
CC12CCC(=O)C=C1CCC1C2CCC2(C)C(O)CCC12 (centres undefined),parasite load remaining,[1],38.7% (inactive)
same,viability,[1],100%
same,fluorescence ratio,[2],0.97 (inactive)
same,inhibition,[3],-3.18% (inactive)
same,inhibition,[4],-3.53% (inactive)
same,fluorescence ratio,[5],1.01 (inactive)
same,fold change,[8]; stronger effect = lower value,0.96 (inactive)
same,fold change,[8]; [11],2.43
same,cell count,[8]; [12],9970
same,cell count,[8]; [13],10400
same,log fold change Tl+ flux,F380Y,0.0199 (inactive)
same,log fold change Tl+ flux,F380Y/beta1,0.0232 (inactive)
same,log fold change Tl+ flux,F380Y/beta2Delta,0.032 (inactive)
same,log fold change Tl+ flux,F380Y/beta4,-0.0491 (inactive)
same,log fold change Tl+ flux,[9],-0.042 (inactive)
same,log fold change Tl+ flux,R275C,0.011 (inactive)
same,log fold change Tl+ flux,R275C/beta1,0.00563 (inactive)
same,log fold change Tl+ flux,R275C/beta2Delta,0.059 (inactive)
same,log fold change Tl+ flux,R275C/beta4,-0.00525 (inactive)
same,log fold change Tl+ flux,R275C/Slo1WT/beta2,-0.0485 (inactive)
CS(=O)(=O)Nc1ccc(Cc2noc(-c3ccc4[nH]cc(CCN)c4c3)n2)cc1,parasite load remaining,[1],62% (inactive)
same,viability,[1],68.7%
same,fluorescence ratio,[2],0.59 (active)
same,inhibition,[3],3.28% (inactive)
same,inhibition,[4],36.6% (active)
same,fluorescence ratio,[5],0.8 (active)
same,z-score,[6],1.81 (inactive)
same,mean signal,[7],254 (inactive)
same,fold change,[8]; stronger effect = lower value,0.897 (inactive)
same,fold change,[8]; [14],0.9 (inactive)
same,fold change,[8]; [11],2.28 and 0.865
same,cell count,[8]; [12],9380 and 8560
same,cell count,[8]; [13],10500 and 9520
same,log fold change Tl+ flux,F380Y,-0.0227 (inactive)
same,log fold change Tl+ flux,F380Y/beta1,0.0172 (inactive)
same,log fold change Tl+ flux,F380Y/beta2Delta,-0.088 (inactive)
same,log fold change Tl+ flux,F380Y/beta4,-0.0117 (inactive)
same,log fold change Tl+ flux,[9],-0.0241 (inactive)
same,log fold change Tl+ flux,R275C,-0.054 (inactive)
same,log fold change Tl+ flux,R275C/beta1,0.0159 (inactive)
same,log fold change Tl+ flux,R275C/beta2Delta,-0.0492 (inactive)
same,log fold change Tl+ flux,R275C/beta4,0.0477 (inactive)
same,log fold change Tl+ flux,R275C/Slo1WT/beta2,0.0125 (inactive)
C=CCN1CC[C@]23c4c5ccc(O)c4O[C@H]2C(=O)CCC3(O)[C@H]1C5 (some centres undefined),mean signal,[7],247 (inactive)
